The inhibition is the change of the read-out against control, counted positive when it falls.

The text below walks through data of PubChem BioAssay.

Records with an inconclusive call do not appear. Activity calls are given as the source filed them. Cut-off read from the data, not from the text of the source, unless noted: active = percent of DMSO control GFP below about 86%; inactive = the rest, inconclusive results apart.

The nature of experiment [1]: yeast TOR pathway RPL19A-GFP modulators, primary screen, cell-based, S. cerevisiae, multiplex flow cytometry (AID 1862).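 Note: lower values mimic rapamycin by blocking the RPL19A rise seen in DMSO cells.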 To be noted: S. cerevisiae RPL19A-GFP strain, flow cytometry fluorescence, 3 h; at 10 µM; stronger effect = lower value. In general terms: Flow cytometry measures light scatter and fluorescence of single cells or particles in a stream.
The nature of experiment [2]: modulators of MEP2-GFP levels in yeast, primary screen, S. cerevisiae, multiplex flow cytometry (AID 1867;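 active = GFP response, as percent of the DMSO control, above the screen-wide mean plus 3 SD, about 139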;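 note: median GFP channel fluorescence of barcode-gated MEP2-GFP cells measured by flow cytometry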). Conditions: S. cerevisiae MEP2-GFP strain, 3 h, at 10 µM, stronger effect = higher value, 100% means same as DMSO wells.
Experiment [3] is described as follows: modulators of CIT2-GFP expression in yeast, primary screen, S. cerevisiae, GFP fusion, multiplex flow cytometry (AID 1870;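 active = percent response above a set limit, the screen-wide mean plus 3 SD, cut at about 130% in these data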;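 note: barcoded CIT2-GFP strain pooled with four other GFP strains with rapamycin as positive control; median GFP fluorescence per well over plate mean of DMSO wells so 100% = DMSO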). Conditions: 3 h, at 10 µM, stronger effect = higher value.
Experiment [4] in a line: modulators of LAP4-GFP expression in yeast, primary screen, S. cerevisiae, multiplex flow cytometry (AID 1873;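 active = GFP signal, as percent of the solvent control, above the screen mean plus 3 SD, about 149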). Conditions: 3 h, at 10 µM, stronger effect = higher value.
Experiment [5] can be described thus: modulators of AGP1-GFP expression in yeast TOR pathway, primary screen, cell-based, multiplex flow cytometry, S. cerevisiae (AID 1887;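 active = GFP signal above the screen-wide mean plus 3 SD, that is over about 124.5% of the solvent control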;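 note: AGP1-GFP fusion strain of S. cerevisiae within a five-strain barcoded multiplex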). To be noted: 3 h, at 10 µM, stronger effect = higher value.
The nature of experiment [6]: inhibitors of CD8+ T cell-vesicle binding, pilot screen, LFA-1/ICAM-1 modulator project, MLPCN validation set, flow cytometry (AID 2523;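 active = response below a set limit, under 55% cells CD8-positive and vesicle-bound, and CD8 cells' 90th-percentile brightness under 279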;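 for vesicle binding response: mean PE anti-B7-1 fluorescence of CD8+ cells relative to row control; 100% = QL9-loaded vesicles with DMSO vehicle in the same plate row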). Conditions: 2C mouse CD8+ T cells, at 7 µM, stronger effect = lower value; double positive events: measured here: CD8+/vesicle+ event percentage.
For experiment [7], the target named is Integrin beta-1 (Homo sapiens) + Integrin alpha-4 (Homo sapiens) (UniProt P13612+P05556). The experiment is described as follows: inhibition of HUTS-21 binding to VLA-4, pilot screen, VLA-4 allosteric modulator project, U937 cells, HUTS-21 mAb, flow cytometry, validation set (AID 2674;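 active = inhibition above 50%, about 3 SD of the validation set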;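 note: antibody binding induced by the VLA-4 ligand LDV present at three times its Kd; 0% = LDV ligand with antibody and no compound and 100% = antibody without LDV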). Conditions: HUTS-21 LIBS mAb binding, at 6.7 µM, stronger effect = higher value, binding induced by LDV ligand.
Sequence of Integrin beta-1 (Homo sapiens) + Integrin alpha-4 (Homo sapiens) (P05556 whole entry, looked up): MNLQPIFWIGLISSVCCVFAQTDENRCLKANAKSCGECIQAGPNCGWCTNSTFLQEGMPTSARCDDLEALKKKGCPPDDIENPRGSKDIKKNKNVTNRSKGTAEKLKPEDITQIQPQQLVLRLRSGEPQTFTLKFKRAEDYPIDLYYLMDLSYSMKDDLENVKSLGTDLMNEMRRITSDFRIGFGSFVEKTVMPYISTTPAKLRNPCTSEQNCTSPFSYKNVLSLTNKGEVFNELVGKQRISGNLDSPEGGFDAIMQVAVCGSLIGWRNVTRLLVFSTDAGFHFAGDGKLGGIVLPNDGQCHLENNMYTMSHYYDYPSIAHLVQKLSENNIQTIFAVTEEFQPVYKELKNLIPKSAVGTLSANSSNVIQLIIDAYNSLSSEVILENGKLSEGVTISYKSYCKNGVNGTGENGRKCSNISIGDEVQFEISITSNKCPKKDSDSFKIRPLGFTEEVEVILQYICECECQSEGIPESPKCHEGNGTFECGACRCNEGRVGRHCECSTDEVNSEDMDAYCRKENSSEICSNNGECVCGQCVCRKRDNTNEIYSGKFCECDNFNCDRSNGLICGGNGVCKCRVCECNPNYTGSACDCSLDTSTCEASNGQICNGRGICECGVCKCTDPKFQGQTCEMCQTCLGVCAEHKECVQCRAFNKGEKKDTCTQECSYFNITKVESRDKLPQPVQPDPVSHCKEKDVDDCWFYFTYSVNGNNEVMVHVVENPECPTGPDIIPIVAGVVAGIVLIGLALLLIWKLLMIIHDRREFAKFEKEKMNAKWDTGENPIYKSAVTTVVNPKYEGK
Sequence of Integrin beta-1 (Homo sapiens) + Integrin alpha-4 (Homo sapiens) (P13612 whole entry, looked up): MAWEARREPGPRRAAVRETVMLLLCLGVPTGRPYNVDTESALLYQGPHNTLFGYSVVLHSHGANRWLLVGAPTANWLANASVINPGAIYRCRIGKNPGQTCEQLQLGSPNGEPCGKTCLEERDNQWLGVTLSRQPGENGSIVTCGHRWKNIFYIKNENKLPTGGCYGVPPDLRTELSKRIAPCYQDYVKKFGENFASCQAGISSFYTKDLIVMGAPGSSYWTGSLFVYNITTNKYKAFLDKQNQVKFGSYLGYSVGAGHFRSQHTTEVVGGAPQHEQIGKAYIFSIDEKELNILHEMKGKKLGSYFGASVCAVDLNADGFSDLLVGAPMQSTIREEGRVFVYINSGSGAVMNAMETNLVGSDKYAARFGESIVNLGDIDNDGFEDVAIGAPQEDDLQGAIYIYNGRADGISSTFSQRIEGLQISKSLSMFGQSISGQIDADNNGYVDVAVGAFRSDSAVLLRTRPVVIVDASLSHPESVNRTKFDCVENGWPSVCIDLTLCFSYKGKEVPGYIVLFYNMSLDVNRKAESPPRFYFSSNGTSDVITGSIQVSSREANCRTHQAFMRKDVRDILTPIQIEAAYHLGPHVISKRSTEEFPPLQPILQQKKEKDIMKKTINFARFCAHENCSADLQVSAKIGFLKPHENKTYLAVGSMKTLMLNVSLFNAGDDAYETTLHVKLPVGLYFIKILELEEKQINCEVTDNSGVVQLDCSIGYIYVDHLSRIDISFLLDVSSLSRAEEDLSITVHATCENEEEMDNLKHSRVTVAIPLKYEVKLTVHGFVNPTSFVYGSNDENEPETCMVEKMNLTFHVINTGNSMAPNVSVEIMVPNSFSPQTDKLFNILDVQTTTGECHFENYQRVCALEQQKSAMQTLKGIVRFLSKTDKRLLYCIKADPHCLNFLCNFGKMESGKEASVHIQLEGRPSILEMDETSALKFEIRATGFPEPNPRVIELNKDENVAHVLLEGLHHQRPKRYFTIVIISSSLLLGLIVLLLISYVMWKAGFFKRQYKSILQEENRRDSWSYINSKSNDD

The nature of experiment [8]: superoxide lowering in aged yeast cells, pilot screen, validation compound set (AID 2706;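 active = superoxide response below 65% of plate, a cut near 3 SD across the whole screen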;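 note: yeast exposed to compound for one week at 30 degrees C before staining; 100% = mean of all compound wells on the same plate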). Conditions: S. cerevisiae aging, superoxide DHE fluorescence; at 10 µM; stronger effect = lower value.
Experiment [9] concerns the target Beta-adrenergic receptor kinase 1 (Homo sapiens) (UniProt P25098). In words: GRK2 binders displacing RNA aptamer, biochemical, validation, human GRK2, bead flow cytometry (AID 488806;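 active = aptamer binding inhibition above 30%, about 3 SD of noise from non-fluorescent compounds; inactive = inhibition at or below 30%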). To be noted: bead-bound GRK2, FAM-aptamer displacement, at 10 µM, stronger effect = higher value.
Experiment [10] deals with Beta-2 adrenergic receptor (Homo sapiens) (UniProt P07550). In words: beta2AR agonists driving receptor internalization, pilot screen, cell-based, FAP fluorogen, flow cytometry, validation set (AID 504459;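 active = percent response above 42, roughly 3 SD of non-fluorescent test compounds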;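 note: agonist-driven loss of surface beta2AR via internalization measured by FAP dye flow cytometry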). To be noted: Am2.2-beta2AR cells, FAP surface receptor flow cytometry; at 10 µM; stronger effect = higher value.
Sequence of Beta-2 adrenergic receptor (Homo sapiens) (P07550 whole entry, looked up): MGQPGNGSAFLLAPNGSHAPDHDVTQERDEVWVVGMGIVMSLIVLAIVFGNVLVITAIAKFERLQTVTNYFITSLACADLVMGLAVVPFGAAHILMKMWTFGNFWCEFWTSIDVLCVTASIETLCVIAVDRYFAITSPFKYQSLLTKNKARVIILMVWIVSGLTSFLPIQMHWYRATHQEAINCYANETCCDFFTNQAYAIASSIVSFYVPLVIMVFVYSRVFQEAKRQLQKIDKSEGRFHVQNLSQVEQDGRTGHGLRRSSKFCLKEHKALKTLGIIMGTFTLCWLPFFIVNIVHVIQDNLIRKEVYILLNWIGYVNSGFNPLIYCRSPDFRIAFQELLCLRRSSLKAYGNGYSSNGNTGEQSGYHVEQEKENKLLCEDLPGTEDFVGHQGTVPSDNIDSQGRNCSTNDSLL
For experiment [11], the target named is AP-2 complex subunit beta (Homo sapiens) (UniProt P63010). In words: inhibitors of arrestin peptide binding to AP2, pilot screen, biochemical, validation set, GST-AP2 beads, flow cytometry (AID 504541;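 active = inhibition above 54%, about 3 SD of non-fluorescent compounds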;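 note: AP2 carries R879A mutation and is captured from E. coli lysate; bead-bound FITC arrestin peptide fluorescence measuring arrestin peptide binding to AP2; 0% = DMSO wells and 100% = excess unlabeled arrestin peptide control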). To be noted: FITC arrestin peptide, at 10 µM, stronger effect = higher value, AP2 beta2 appendage fragment, R879A mutant.
Sequence of AP-2 complex subunit beta (Homo sapiens) (P63010 whole entry, looked up, the tested form may be a part, one chain of several): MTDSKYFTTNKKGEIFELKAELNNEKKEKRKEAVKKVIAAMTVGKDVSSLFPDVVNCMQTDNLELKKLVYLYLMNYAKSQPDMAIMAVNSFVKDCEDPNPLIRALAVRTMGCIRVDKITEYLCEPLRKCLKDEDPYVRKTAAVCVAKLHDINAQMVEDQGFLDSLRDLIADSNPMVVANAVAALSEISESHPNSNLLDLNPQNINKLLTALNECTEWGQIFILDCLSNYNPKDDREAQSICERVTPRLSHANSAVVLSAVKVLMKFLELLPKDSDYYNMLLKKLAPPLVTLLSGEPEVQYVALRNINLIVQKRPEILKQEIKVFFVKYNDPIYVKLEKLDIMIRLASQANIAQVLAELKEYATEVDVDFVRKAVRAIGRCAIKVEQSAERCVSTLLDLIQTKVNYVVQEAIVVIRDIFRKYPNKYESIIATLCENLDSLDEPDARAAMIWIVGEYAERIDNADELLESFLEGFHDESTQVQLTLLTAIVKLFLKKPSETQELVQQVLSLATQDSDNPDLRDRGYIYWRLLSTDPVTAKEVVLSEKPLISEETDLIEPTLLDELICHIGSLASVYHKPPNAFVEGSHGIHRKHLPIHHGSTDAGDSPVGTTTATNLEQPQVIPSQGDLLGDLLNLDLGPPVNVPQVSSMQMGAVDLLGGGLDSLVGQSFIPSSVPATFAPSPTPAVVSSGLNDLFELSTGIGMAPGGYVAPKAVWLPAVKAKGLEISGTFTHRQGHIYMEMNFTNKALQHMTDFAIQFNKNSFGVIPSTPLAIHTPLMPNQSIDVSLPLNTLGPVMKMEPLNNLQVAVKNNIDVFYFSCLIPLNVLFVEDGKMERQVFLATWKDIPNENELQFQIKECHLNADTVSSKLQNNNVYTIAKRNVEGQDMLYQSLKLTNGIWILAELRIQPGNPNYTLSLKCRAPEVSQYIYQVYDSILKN
The nature of experiment [12]: yeast V-ATPase proton transport modulators, S. cerevisiae, pHLuorin, HTS validation (AID 504600; in the data active = response above about 15%;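 note: plate controls were DMSO for no effect and reference compound for full effect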). To be noted: S. cerevisiae pHLuorin cytosolic pH, at 10 µM, stronger effect = higher value.
In experiment [13] the test system is anti-desmoglein-3 scFv antibody binding to human DSG3. The experiment is described as follows: inhibitors of anti-DSG3 scFv binding to DSG3, pilot screen, biochemical, validation compound set, bead-based, flow cytometry (AID 588368;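 active = binding below the plate cutoff, the plate median minus 3 SD, with a reading above zero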;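 note: signal is the median channel fluorescence of bead-bound GFP antibody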). To be noted: Protein G beads, DSG3-Fc, scFv-GFP binding, at 10 µM, stronger effect = lower value.
Experiment [14] can be described thus: inhibitors of fungal efflux pumps CDR1, CDR2, MDR1, pilot screen, validation compound set, multiplex, phenotypic (AID 588506;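 active = efflux inhibition above 0.42, the validation set average plus 4 SD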;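 note: Nile Red retained in cells so higher fluorescence means more efflux inhibition; 0 = negative control wells and 1 = enniatin B 25 µM full block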). Conditions: S. cerevisiae pump-expressing triplex, Nile Red efflux flow cytometry; at 10 µM; stronger effect = higher value; the pumps come from Candida albicans.
The target in experiment [15] is ATP-binding cassette sub-family B member 6 (Homo sapiens) (UniProt Q9NP58). The experiment is described as follows: ABCB6 transporter inhibitors, pilot screen, K562-ABCB6 cells, flow cytometry, validation set (AID 588550;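 active = inhibition above the screen-wide mean plus 3 SD, about 51%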;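 note: 0% = DMSO wells and 100% = benzethonium chloride 70 µM positive control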). Conditions: K562-ABCB6 porphyrin accumulation, 1 h, at 10 µM, stronger effect = higher value.
Sequence of ATP-binding cassette sub-family B member 6 (Homo sapiens) (Q9NP58 whole entry, looked up): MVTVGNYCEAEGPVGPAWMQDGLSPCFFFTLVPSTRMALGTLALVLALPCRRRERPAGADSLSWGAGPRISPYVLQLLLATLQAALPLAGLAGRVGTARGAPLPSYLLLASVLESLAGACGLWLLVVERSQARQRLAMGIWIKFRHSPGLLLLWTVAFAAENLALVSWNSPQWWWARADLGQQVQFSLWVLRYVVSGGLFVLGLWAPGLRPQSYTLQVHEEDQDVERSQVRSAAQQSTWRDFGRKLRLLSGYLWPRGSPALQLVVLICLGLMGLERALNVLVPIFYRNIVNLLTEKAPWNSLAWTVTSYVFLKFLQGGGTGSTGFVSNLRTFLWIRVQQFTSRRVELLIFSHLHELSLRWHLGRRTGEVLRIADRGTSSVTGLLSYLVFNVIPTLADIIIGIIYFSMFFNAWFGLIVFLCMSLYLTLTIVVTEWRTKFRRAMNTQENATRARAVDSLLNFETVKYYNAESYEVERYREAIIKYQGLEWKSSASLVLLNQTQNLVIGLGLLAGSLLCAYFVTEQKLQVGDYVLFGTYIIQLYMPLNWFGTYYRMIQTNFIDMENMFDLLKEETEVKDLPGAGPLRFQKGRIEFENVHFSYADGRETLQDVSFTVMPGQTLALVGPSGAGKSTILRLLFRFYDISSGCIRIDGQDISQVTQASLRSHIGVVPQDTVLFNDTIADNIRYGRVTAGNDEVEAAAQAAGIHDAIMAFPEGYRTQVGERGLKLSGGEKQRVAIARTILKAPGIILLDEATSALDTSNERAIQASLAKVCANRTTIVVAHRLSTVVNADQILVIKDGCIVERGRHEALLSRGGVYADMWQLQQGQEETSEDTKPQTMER
Experiment [16] can be described thus: promoters of myeloid differentiation in arrested cells, primary screen, cell-based, GFP/MAC1 double positive, flow cytometry, validation set (AID 588685;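 active = differentiation response of at least 50%, scaled between solvent and reference control, from cells with both markers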;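 note: compound exposure lasts four days before antibody staining and flow analysis; 0% = DMSO wells and 100% = 5 µM fulvestrant positive control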). To be noted: ER-HoxA9 marrow cells, stronger effect = higher value, normalized: vehicle 0, fulvestrant 100.

Sequence of Beta-adrenergic receptor kinase 1 (Homo sapiens) (P25098 whole entry, looked up): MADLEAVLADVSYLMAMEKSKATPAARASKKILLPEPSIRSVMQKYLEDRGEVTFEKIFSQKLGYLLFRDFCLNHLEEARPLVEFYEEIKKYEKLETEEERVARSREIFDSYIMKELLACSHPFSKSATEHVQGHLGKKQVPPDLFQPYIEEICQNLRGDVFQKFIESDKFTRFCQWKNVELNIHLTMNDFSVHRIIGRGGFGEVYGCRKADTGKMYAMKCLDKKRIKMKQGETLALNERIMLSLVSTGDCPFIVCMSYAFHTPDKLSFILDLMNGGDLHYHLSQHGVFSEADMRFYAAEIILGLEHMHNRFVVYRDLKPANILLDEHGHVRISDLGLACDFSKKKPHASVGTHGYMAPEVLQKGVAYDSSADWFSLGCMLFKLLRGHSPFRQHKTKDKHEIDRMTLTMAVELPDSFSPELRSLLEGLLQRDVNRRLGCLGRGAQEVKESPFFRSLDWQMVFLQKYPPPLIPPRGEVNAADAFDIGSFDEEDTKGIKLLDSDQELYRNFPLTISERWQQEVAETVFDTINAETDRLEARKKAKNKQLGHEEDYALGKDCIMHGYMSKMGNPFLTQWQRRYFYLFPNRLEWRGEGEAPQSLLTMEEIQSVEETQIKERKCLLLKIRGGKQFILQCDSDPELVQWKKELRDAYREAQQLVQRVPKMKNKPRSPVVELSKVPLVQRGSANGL

Turning to `O=C(O)CCCCCN1C(=O)C(=O)/C(=C(/O)c2ccccc2)C1c1ccccc1` (stereo not given), the percent of DMSO control GFP in experiment [1] was 99.5% (inactive). The GFP response vs DMSO in experiment [2] was 97.4% (inactive); in experiment [4] it was 119% (inactive). The percent response of DMSO control in [3] was 98.6% (inactive). The GFP response, % of DMSO in experiment [5] is 102% (inactive). The same compound yielded a double positive events in experiment [6] of 63.1%. Also, the vesicle binding response in experiment [6] is 212% (inactive). Besides, the inhibition in [7] is -5.89% (inactive); in experiment [11], -10.9% (inactive); in experiment [15], 7% (inactive). Further, the superoxide response (% of plate) in experiment [8] was 103% (inactive). Also, in experiment [9], the aptamer binding inhibition is 7% (inactive). The response in experiment [10] is -2.6% (inactive); in experiment [12], -1.69% (inactive). Also, the binding (% of control) in experiment [13] was 98% (inactive). For the same compound, in [14], the efflux inhibition (fraction of control) is -0.06 (inactive). For the same compound, the differentiation response in [16] was 7.2% (inactive).

As for `Cn1c(Oc2ccc3c(c2)OCO3)nc2c1c(=O)n(Cc1ccccc1)c(=O)n2C`, the percent of DMSO control GFP in [1] is 98.7% (inactive). Also, the values for the GFP response vs DMSO in [2] and in [4] were 102% (inactive) and 104% (inactive), respectively. Also, in experiment [3], the percent response of DMSO control was 94.4% (inactive). For the same compound, the GFP response, % of DMSO in experiment [5] was 109% (inactive). This compound also displayed a double positive events in [6] of 60.5%. Besides, in experiment [6], the vesicle binding response is 189% (inactive). The values for the inhibition in experiment [7], in experiment [11] and in experiment [15] were -5.38% (inactive), 3.83% (inactive) and 5% (inactive), respectively. In addition, in [8], the superoxide response (% of plate) was 116% (inactive). The aptamer binding inhibition in [9] was 8% (inactive). Also, the response was -26.9% (inactive) in experiment [10] and -0.9% (inactive) in experiment [12]. Besides, the binding (% of control) in [13] is 97.8% (inactive). Further, the efflux inhibition (fraction of control) in [14] is 0.04 (inactive). In addition, the differentiation response in experiment [16] was -4.99% (inactive).

For `CCO/C([O-])=N/c1c[n+](N2CCOCC2)no1`, in [1], the percent of DMSO control GFP is 99.8% (inactive). The GFP response vs DMSO in [2] is 97.7% (inactive); in experiment [4], 110% (inactive). The percent response of DMSO control in [3] was 103% (inactive). Besides, in experiment [5], the GFP response, % of DMSO was 106% (inactive). Besides, the double positive events in [6] is 64.1%. Also, the vesicle binding response in experiment [6] was 237% (inactive). The inhibition in experiment [7] is -18.5% (inactive); in experiment [11] it was -14.8% (inactive); in experiment [15], -4% (inactive). Moreover, in experiment [8], the superoxide response (% of plate) is 115% (inactive). Besides, in experiment [9], the aptamer binding inhibition is -1% (inactive). The values for the response in [10] and in [12] were 9.37% (inactive) and 0.46% (inactive), respectively. In addition, the binding (% of control) in experiment [13] is 100% (inactive). Further, the efflux inhibition (fraction of control) in experiment [14] is 0 (inactive). The differentiation response in experiment [16] was -0.18% (inactive).

As to `CCCCCCC(=O)N(O)C1CC(=O)N(Cc2ccccc2)C1=O` (stereo not given), the percent of DMSO control GFP in [1] is 106% (inactive). Further, the results for the GFP response vs DMSO in experiment [2] and in [4] were 101% (inactive) and 94% (inactive), respectively. Further, in experiment [3], the percent response of DMSO control is 107% (inactive). For the same compound, the GFP response, % of DMSO in experiment [5] is 101% (inactive). In addition, the double positive events in [6] was determined as 59.7%. Moreover, the vesicle binding response in experiment [6] was 191% (inactive). Moreover, the figures for the inhibition in experiment [7], in experiment [11] and in [15] were -0.45% (inactive), 6.86% (inactive) and 9% (inactive), respectively. Besides, the superoxide response (% of plate) in experiment [8] is 103% (inactive). Further, the aptamer binding inhibition in experiment [9] was 1% (inactive). The response in experiment [10] is -3.98% (inactive); in [12], 0.52% (inactive). In addition, the binding (% of control) in experiment [13] is 100% (inactive). In addition, the efflux inhibition (fraction of control) in experiment [14] is -0.01 (inactive). Besides, the differentiation response in [16] is -4.64% (inactive).

Take `CCc1cc2c(=O)c(-c3ccc4c(c3)OCCO4)coc2c(CN2CCCCC2C)c1O` (stereo not given): the percent of DMSO control GFP in experiment [1] was 103% (inactive). Moreover, the GFP response vs DMSO in experiment [2] is 98.6% (inactive); in experiment [4], 103% (inactive). In addition, in experiment [3], the percent response of DMSO control was 91.8% (inactive). Moreover, in [5], the GFP response, % of DMSO was 109% (inactive). This compound showed a double positive events in experiment [6] of 63.4%. In addition, the vesicle binding response in [6] was 177% (inactive). The figures for the inhibition in [7], in [11] and in experiment [15] were 14.2% (inactive), 9.88% (inactive) and -2% (inactive), respectively. Further, the superoxide response (% of plate) in experiment [8] was 65.8% (inactive). Further, the aptamer binding inhibition in experiment [9] is 2% (inactive). Further, the response in experiment [10] was -18.8% (inactive); in [12] it was 3.99% (inactive). Also, the binding (% of control) in experiment [13] was 112% (inactive). For the same compound, the efflux inhibition (fraction of control) in [14] is -0.04 (inactive). The differentiation response in experiment [16] was 15.7% (inactive).
